ClpP mod: qHTS Assay for Activators of ClpP; ATP-dependent Clp protease proteolytic subunit (Bacillus subtilis (strain 168)), P80244; purified B. subtilis ClpP, FRET peptide cleavage, 20 min; Potency, µM (series often up to 57.5 µM), for inactives: at the top dose activity change, negative = active; 1.9% of 340,000 active; AID 651965, 2013; active means well fitted falling curve with a large enough effect; inconclusive means small, poorly fitted or top-dose-only effect; inactive means no such curve, though single readings can be large or run the other way; further: the source files actives as falling curves though it sought activators and does not explain the sign; nearly all actives have a fitted effect of over 65% in size
Target sequence (P80244 whole entry, looked up): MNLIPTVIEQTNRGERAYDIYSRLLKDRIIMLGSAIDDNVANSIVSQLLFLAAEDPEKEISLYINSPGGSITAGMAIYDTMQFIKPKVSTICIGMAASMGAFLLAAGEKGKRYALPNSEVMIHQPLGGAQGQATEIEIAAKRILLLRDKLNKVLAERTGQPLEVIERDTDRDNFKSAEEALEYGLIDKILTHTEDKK
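Purified B. subtilis ClpP, 10 microg/mL final in Tris/HCl pH8 with KCl, BSA, glycerol and Tween-20, cleaved an Abz/nitrotyrosine-quenched decapeptide. Fluorescence (ex 320, em 430) was read at 0 and 20 min at room temperature. Delta was normalized to 5.8 microM ADEP and DMSO/no-enzyme controls.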
TDP1 cell CPT: DT40-hTDP1 cell growth loss with CPT | Potency, µM (doses to about 46.2 µM), inactives show at the highest dose activity change, negative = growth inhibition, actives largely listed as inhibitors | AID 686979 | 12% of 420,000 active | chicken DT40 Tdp1-/-;hTDP1 cells + 20 nM CPT, ATP luminescence, 48 h; further: on the % scale 0 is the no-effect control and ±100 the full control effect; nearly all actives have a fitted effect of over 55% in size
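Chicken DT40 Tdp1-/- cells complemented with human TDP1, 400 cells/well, exposed to compounds plus 20 nM camptothecin for at least 48 h at 37 C; viability read as ATP content by CellTiter-Glo luminescence.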
TDP1 inh: inhibitors of human tyrosyl-DNA phosphodiesterase TDP1; Q9NUW8; Potency, µM (top dose mostly 130 µM), inactives show at the top dose activity change, negative = inhibition, hits mostly inhibitors; recombinant TDP1, AlphaScreen DNA substrate cleavage; 0.28% of 350,000 active; further: on the % scale 0 is the no-effect control and ±100 the full control effect; nearly all actives have a fitted effect of over 40% in size
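Here, a 5' biotin and 3' phosphotyrosine-FITC DNA oligonucleotide reports Tdp1 activity: intact substrate bridges AlphaScreen beads, while cleavage leaves a 3' phosphate and drops signal. All incubations at room temperature.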
TDP1 cell noCPT: qHTS for Inhibitors of human tyrosyl-DNA phosphodiesterase 1 (TDP1): qHTS in cells in absence of CPT; DT40 Tdp1-/- hTDP1 cells, no CPT, ATP luminescence, 48 h; Potency, µM (top dose mostly 46.2 µM), for inactives: top-dose activity change, negative = growth inhibition, most hits filed as inhibitors; 15% of 420,000 active; further: on the % scale 0 is the no-effect control and ±100 the full control effect; nearly all actives have a fitted effect of over 55% in size
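DT40 Tdp1-/-;hTDP1 cells, no CPT (DMSO vehicle only), 400 cells/well; compounds pin-transferred; ≥48 hr, 37 °C; CellTiter-Glo 30 min RT dark, luminescence read.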
* marks the source's active call; other numbers are inactive results; u = inconclusive; x = no result shown; [ ] = dose if it differs, or a comment. Rows were chosen to be rich in hits. Some 17% of all compounds tested hit in one or more screens of this group. Unless noted, the call rests on the fitted dose curve; in most records, active means well fitted curve in the direction sought with a large enough effect; inconclusive means small, poorly fitted or top-dose-only effect, or another doubt; inactive means no such curve, though single readings can be large; an effect the other way counts as inactive or inconclusive. Potency means the concentration at half of the fitted maximal effect.

SMILES	ClpP mod	TDP1 cell CPT	TDP1 inh	TDP1 cell noCPT
O=S(=O)(c1ccc(F)cc1)N1CCC(n2c(C(F)(F)F)nc3cccnc32)CC1	-2%	12µM*	3%	-103%
NC(=O)CSc1nnc(CSc2ncccn2)n1-c1ccccc1	x	9%	2%	-2%
C/C(=N\Nc1cc(-c2ccccc2)nc(-c2ccc(Br)cc2)n1)c1cccc(N)c1	u	26µM*	x	u
COc1cc(Br)c(CCNC(=O)Cc2ccccc2)cc1OC	1%	-30%	1%	-23%
O=C(CNC(=O)c1ccccc1)NCC(=O)OCC(=O)c1cccc2ccccc12	0%	3%	0%	-6%
Cc1oc(-c2ccccc2NC(=O)c2cccnc2)nc1CNC(=O)c1ccc(N(C)C)cc1	x	1%	x	-16%
COc1c(C)cc(Br)cc1C(=O)Nc1ccccc1N1CCN(C(=O)c2ccccc2)CC1	18µM*	u	0%	15µM*
CCN(CC(=O)NCc1ccc(Cl)cc1)C(=O)CSCC(=O)Nc1cccc(C)c1	0%	-2%	2%	12%
C=Cc1ccc(S(=O)(=O)O)cc1	x	2%	x	-12%
CCc1nc(SCC(=O)Nc2nnc(C(C)C)s2)n[nH]1	x	4%	x	-9%
COc1ccc(CCN2C(=O)CCC2(C)c2nnnn2-c2ccc3c(c2)OCCO3)cc1OC (centres undefined)	0%	-29%	x	u
COC(=O)c1c(NC(=O)Cc2cccs2)sc(C)c1C	-9%	-3%	5%	-19%
CN(C)CCN(C(=O)CCS(=O)(=O)c1ccccc1)c1nc2c(F)cccc2s1	-2%	-28%	5%	16%
c1ccc(C[n+]2ccc3ccccc3c2)cc1	1%	10µM*	x	16µM*
O=C(Cn1c(-c2cccs2)cc2cc(F)ccc21)N1CCN(c2cccc(Cl)c2)CC1	28µM*	-6%	6%	-15%
COc1cc(-c2nnc(COC(=O)c3ccc(C)o3)o2)cc(OC)c1OC	0%	u	20µM*	u
COC(=O)Cc1ccc(OC(=O)c2cccc(S(=O)(=O)N3CCN(C)CC3)c2)cc1	x	6%	-7%[0.505 µM]	-23%
CCCCC(c1nc2ccccc2[nH]1)N(C(=O)c1ccccc1)c1ccccc1[N+](=O)[O-] (centres undefined)	-10%	u	x	u
CS(=O)(=O)c1ccc(Cl)c(NC(=O)CCCc2nc3ccccc3c(=O)[nH]2)c1	1%	-12%	x	-28%
O=S(=O)(Nc1ccc(F)cc1)c1cccc2nsnc12	0%	-11%	5%	-4%
CC1=C(C(=O)N2CCOCC2)CC(CC(=O)NCCCN(C)C)C(=O)N1CCC1=CCCCC1 (centres undefined)	0%	-2%	x	1%
CCN(CC)c1ccc(NC(=O)c2ccccc2)cc1S(=O)(=O)Nc1ccccc1OC	-3%	u	0%	16µM*
C/C(=N\NC(=O)c1c(Cl)c(C)nn1C)c1cccc(NC(=O)C2CCCC2)c1	0%	u	5%	u
Cc1oc2ncnc(N3CCCCC3)c2c1C(=O)Nc1cccc(Cl)c1C	1%	16µM*	1%	15µM*
O=C(CCc1nc2ccccc2c(=O)[nH]1)OCC(=O)N1CCc2ccccc21	x	17%	-1%	0%
SMILES	ClpP mod	TDP1 cell CPT	TDP1 inh	TDP1 cell noCPT
COc1cc(C)c2ccccc2n1	-16%	-6%	x	-1%
C[C@H](NC(=O)c1nc[nH]c1C(=O)NCc1ccc(CNC(=O)OC(C)(C)C)cc1)C(=O)OCc1ccccc1	3%	21µM*	3%	16µM*
CCCCCCSc1ccc(-c2nc3cnccn3c2NCCCC)cc1	-30%	u	-13%	21µM*
O=C1NC(c2ccc(Br)cc2)=N/C1=C/c1ccco1	1%	7.3µM*	u	u
CCOc1cccc2sc(NC(=O)CS(=O)(=O)c3ccc(C)cc3)nc12	-3%	-10%	10%	-27%
Cc1cccc(N=c2oc3cc(O)ccc3cc2C(N)=O)c1	28µM*	u	8%	15µM*
COc1cccc(CNC(=O)CCl)c1	-3%	9%	0%	0%
COc1ccccc1NNC(=O)C(O)(c1ccccc1OC)c1ccccc1OC	-1%	18µM*	0%	23µM*
Cc1cccc(-c2cc3nc4c(c(NCc5ccco5)n3n2)CCCC4)c1	28µM*	u	9%	u

From PubChem BioAssay
